Laboratory results published in the supplement of paper PMC4709259.
Where a name gives a salt, the structure may show the parent alone. ± gives the standard deviation.

Assays:
Jurkat [1] = assay: mean cell size (FSC-A) relative to DMSO control (fraction of control); higher = larger cells; settings: 48 h
In short: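 Jurkat cells seeded at 600 cells/µl were incubated 1 h, then exposed for 48h to the Enzo Screen-Well FDA Approved Drug Library v2.0 at 25µM in 0.9% (v/v) final DMSO. Drugs that cut counts below 20% of controls were diluted 10-fold and retested, down to 25nM. Cell count and mean cell size (forward scatter area) were read on an Accuri C6 flow cytometer, relative to solvent-only controls. Plates held 6-12 controls; values are means of 3 biological replicates.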

Jurkat [2] = assay: cell count relative to DMSO control (fraction of control); higher = more cells (less growth inhibition); settings: 48 h

Compound	mean cell size (Jurkat [1])	cell count (Jurkat [2])
COc1ccc(C(CN(C)C)C2(O)CCCCC2)cc1 (stereo not given) [Venlafaxine·HCl] (concentration: 25 µM)	0.987 ± 0.021	0.498 ± 0.12
C[N+]1(C)CCCC(OC(=O)C(O)(c2ccccc2)c2ccccc2)C1 (stereo not given) [Mepenzolate Bromide] (concentration: 25 µM)	0.91 ± 0.039	1.15 ± 0.042
CN1CCN(C(=O)O[C@H]2c3nccnc3C(=O)N2c2ccc(Cl)cn2)CC1 [Eszopiclone] (concentration: 25 µM)	1.01 ± 0.025	0.796 ± 0.072
CN(C)[C@@H]1C(=O)C(C(N)=O)=C(O)[C@@]2(O)C(=O)C3=C(O)c4c(O)cccc4[C@@](C)(O)[C@H]3C[C@@H]12 [Tetracycline] (concentration: 25 µM)	0.998 ± 0.064	0.556 ± 0.046
O=C1Nc2ccc(Cl)cc2C(c2ccccc2)=NC1O (stereo not given) [Oxazepam] (concentration: 25 µM)	0.938 ± 0.029	0.645 ± 0.05
CC[C@@H](C(N)=O)N1CCCC1=O [Levetiracetam] (concentration: 25 µM)	0.968 ± 0.018	0.603 ± 0.1
O=C1CC[C@@]2(O)[C@H]3Cc4ccc(O)c5c4[C@@]2(CCN3CC2CC2)[C@H]1O5 [Naltrexone·HCl] (concentration: 2.5 µM)	0.985 ± 0.049	0.399 ± 0.091
O=P1(N(CCCl)CCCl)NCCCO1 (stereo not given) [Cyclophosphamide (Free Base)] (concentration: 25 µM)	1.01 ± 0.051	0.623 ± 0.15
COc1cc([C@@H]2c3cc4c(cc3[C@H](O)[C@H]3COC(=O)[C@H]23)OCO4)cc(OC)c1OC [Podofilox] (concentration: 25 nM)	0.863 ± 0.026	0.0355 ± 0.018
CCOC(=O)c1cncn1[C@H](C)c1ccccc1 [Etomidate] (concentration: 25 µM)	1.04 ± 0.049	0.854 ± 0.055
C[N+]1(C)[C@@H]2CC(OC(=O)[C@H](CO)c3ccccc3)C[C@H]1[C@@H]1O[C@@H]12 (stereo partly drawn) [Methscopolamine Bromide ((-)-Scopolamine Methyl Bromide)] (concentration: 25 µM)	1.05 ± 0.046	0.683 ± 0.089
CC(C)C[C@H]1C(=O)N2CCC[C@H]2[C@]2(O)O[C@](NC(=O)[C@@H]3C=C4c5cccc6[nH]c(Br)c(c56)C[C@H]4N(C)C3)(C(C)C)C(=O)N12 [Bromocriptine Mesylate] (concentration: 25 µM)	0.939 ± 0.031	0.288 ± 0.21
Oc1ccc2c(c1)[C@@]13CCCC[C@@]1(O)[C@@H](C2)N(CC1CCC1)CC3 [Butorphanol-(+)-Tartrate (Schedule Iv)] (concentration: 25 µM)	0.952 ± 0.049	0.586 ± 0.075
N[C@@H](Cc1ccc(N(CCCl)CCCl)cc1)C(=O)O [Melphalan] (concentration: 250 nM)	1.02 ± 0.022	0.46 ± 0.08
NCC1(CC(=O)O)CCCCC1 [Gabapentin] (concentration: 25 µM)	0.943 ± 0.02	0.935 ± 0.036
O=C(O[C@H]1C[C@H]2CC[C@@H](C1)[N+]21CCCC1)C(O)(c1ccccc1)c1ccccc1 [Trospium Chloride] (concentration: 25 µM)	1.07 ± 0.049	0.982 ± 0.079
COC[C@@H](NC(C)=O)C(=O)NCc1ccccc1 [Lacosamide] (concentration: 25 µM)	0.927 ± 0.067	0.639 ± 0.031
CC(=O)O[C@H]1C[C@@H]2CC[C@@H]3[C@H](CC[C@@]4(C)[C@H]3C[C@H]([N+]3(C)CCCCC3)[C@@H]4OC(C)=O)[C@@]2(C)C[C@@H]1[N+]1(C)CCCCC1 [Pancuronium·2Br] (concentration: 25 µM)	0.963 ± 0.015	1.12 ± 0.09
CN1C(=O)CC(=O)N(c2ccccc2)c2cc(Cl)ccc21 [Clobazam] (concentration: 25 µM)	0.984 ± 0.032	0.64 ± 0.12
CCN(C(C)=O)c1cccc(-c2ccnc3c(C#N)cnn23)c1 [Zaleplon] (concentration: 25 µM)	1 ± 0.059	0.664 ± 0.14
O=C(O)CCCc1ccc(N(CCCl)CCCl)cc1 [Chlorambucil] (concentration: 250 nM)	0.945 ± 0.019	0.352 ± 0.089
CN1C[C@H](C(=O)N[C@]2(C)O[C@@]3(O)[C@@H]4CCCN4C(=O)[C@H](Cc4ccccc4)N3C2=O)C[C@@H]2c3cccc4[nH]cc(c34)C[C@H]21 [Dihydroergotamine Mesylate] (concentration: 25 µM)	1 ± 0.027	0.297 ± 0.092
NC(=O)C[S+]([O-])C(c1ccccc1)c1ccccc1 (stereo not given) [Modafinil (Schedule Iv)] (concentration: 25 µM)	0.968 ± 0.014	0.807 ± 0.05
CC[C@@H](CO)NC(=O)[C@@H]1C=C2c3cccc4[nH]cc(c34)C[C@H]2N(C)C1 [Methylergonovine Maleate] (concentration: 25 µM)	1.01 ± 0.016	0.865 ± 0.15
Oc1ccc2c3c1O[C@H]1[C@@H](O)CC[C@@]4(O)[C@@H](C2)N(CC2CCC2)CC[C@]314 [Nalbuphine·HCl Dihydrate] (concentration: 25 µM)	0.955 ± 0.048	0.995 ± 0.17
